# About 83,000 compounds went through this panel and 20% of them were active in at least one assay; those are over-represented in the sample as a whole.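 Growth was measured after 48 h exposure to one concentration of compound in 96-well plates. Values under 10 count as active.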 Values without a mark were called inactive. Calls of active or inactive are those of the source.
# Tested on: UO-31 renal
# Assay: NCI-60 one-dose screen, 48 h (100 = growth as untreated, 0 = no growth, -100 = all killed)
# Details: 10 µM unless noted
# Method: Growth inhibition of the UO-31 human tumor cell line is measured as a screen for anti-cancer activity. Cells are grown in 96 well plates and exposed to the test compound for 48 hours. Compounds are tested at a single concentration, which is 10^-5 M for most compounds. The reported endpoint is percent growth (GI% or GIPRCNT), where numbers from 0 - 100% represent growth inhibition, and numbers from -100% - 0 represent cell death. For example, a value of 40 represents 60% growth inhibition. A value of 0 means no net growth occurred over the course of the experiment. A value of -40 indicates 40% of cells at the beginning of the experiment died by the end of the experiment. A value of -100 means all cells are dead at the end of the experiment.
# NCI-60 Human Tumor Cell Lines Screen was performed using the standard one-dose NCI protocol, which is described in more detail at https://dtp.cancer.gov/discovery_development/nci-60/default.htm.
# Compounds with GIPRCNT values below 10 were considered active. Activity score was based on GIPRCNT using the following formula: […]
# Score is 0 for GIPRCNT values of 100 or above, 50 for GIPRCNT values of 0, and 100 for GIPRCNT values of -100.
row,Compound,growth
1,CCN(CC)CCOc1ccc2ccc(=O)oc2c1,82.9%
2,COc1ccc(C2CC(n3ccnc3)c3cc(OC)c(OC)c(OC)c32)cc1O (stereo not given),79.9%
3,FC(F)(F)c1[nH]ncc1-c1nc2ccc3[nH]ncc3c2c2c1CCCC2,-26.8% (active)
4,Cn1c(=O)[nH]c(=O)c2nc3c(nc21)-c1ccccc1C3=O,83.8%
5,C#Cc1cccc(NC(=O)C2CCCCN2C(=O)CCl)c1 (stereo not given),-97.3% [8.25 µM] (active)
6,O=C(Nc1ccc(Oc2cccc(Cl)c2)c(Cl)c1)c1cccnn1,64.9%
7,C=CCn1cc(-c2nc3ccccc3s2)c2cc(-c3ccc4c5c(cccc35)C(=O)N(CCO)C4=O)ccc21,62.7%
8,C=C1SC(=Nc2ccccc2Cl)N(C(=O)c2sc3ccccc3c2Cl)C1(C)C,107%
9,C#Cc1cccc(Nc2ncnc3cc(NC(=O)CCl)ccc23)c1,-91.5% (active)
10,N#Cc1c(-c2ccc(Br)cc2)nc2c(N=Nc3ccc(S(N)(=O)=O)cc3)c(N)nn2c1N,59.5%
11,CCOC(=O)c1cnn(CC(C)O)c1NC(=O)NCc1cccc(F)c1 (stereo not given),91.7%
12,Cc1cc(=O)oc2cc(Oc3nc(Br)cn4c(Br)cnc34)ccc12,58.8%
13,Oc1c(I)cc(I)cc1CN(Cc1ccccn1)Cc1ccccn1,-19.2% (active)
14,N#Cc1nn(-c2cc(=O)[nH]c3ccc(Br)cc23)c(N)c1C#N,65.7%
15,CN(C)/C(N)=N/N=C(\c1ccccc1)c1ccccn1,83.6%
16,COc1cc(N2C(=O)[C@H](Cl)C2c2ccc(SC)cc2)cc(OC)c1OC (stereo not given in full),40.6%
17,COCCn1cc(-c2csc(-c3c[nH]c4ccccc34)n2)c2cccnc21,44%
18,COc1ccc2[nH]cc(-c3nonc3-c3c[nH]c4ccc(Br)cc34)c2c1,36.5%
19,O=C1/C(=C/c2c[nH]c(=O)[nH]c2=O)SC(=S)N1Cc1ccccc1,75.8%
20,COC12C=C/C(=C(/C(=O)OCc3cncnc3)C(=O)CCCCCCCCC3(OC)C=C/C(=C(/C(=O)OCc4cncnc4)C(=O)CCCCCCCC1)O3)O2,-73.6% (active)

row,Compound,growth
1,Cc1c(O)cc(-c2cnc(N/N=C/c3ccccc3)s2)c(O)c1C,79.9%
2,CS(=O)(=O)c1ccc(-c2nc3ccccc3n2CC(=O)N/N=C/c2ccccc2)cc1,76.3%
3,O=C1CCCC1[n+]1ccccc1 (stereo not given),90%
4,O=C(Oc1ccc2c(c1)sc1nc(-c3ccccc3)[nH]c(=O)c12)C(F)(F)F,26.1%
5,CC(C)Cc1nc(Nc2ccccc2)[nH]c(=O)c1C#N,14%
6,Cc1ccc(S(=O)(=O)OCC#CCOS(=O)(=O)c2ccc(C)cc2)cc1,-87.1% (active)
7,CNC(=O)NCC1OC(n2cnc3c(NC(=O)Nc4ccccc4)ncnc32)C2OC(=O)CC12 (stereo not given),64.2%
8,CC1(C)CC[C@]23CC[C@]4(C)[C@H](CC[C@@H]5[C@@]6(C)CCNCC(C)(C)[C@@H]6CC[C@]54C)[C@H]2[C@H]1OC3,99.5%
9,COc1cc2c(c(OC)c1OC)CCC(c1cccc(C(=O)Nc3ccc(Br)cc3)c1)O2 (stereo not given),39.7%
10,CCSc1ccnc(N)n1,97.7%
11,O=[N+]([O-])c1ccccc1Sc1ccccc1[N+](=O)[O-],75.5%
12,COc1ccc(C2C3=C(COC3=O)N(CCO)c3cc4c(cc32)OCO4)cc1OC (stereo not given),95.9%
13,CC12OC(CC(O)C1O)n1c3ccccc3c3c4c(c5c6ccccc6n2c5c31)C(=O)N(CCN1CCCC1)C4=O (stereo not given),19.5%
14,CCOC(=O)c1nnn(-c2no[n+]([O-])c2-c2ccc(OC)cc2)c1COc1cccc2cccnc12,34.3%
15,C[C@@H]1NC(=O)[C@H](Cc2ccccc2)N(Cc2cccnc2)C1=O,89%
16,CC1(C)N=C(N)N=C(N)N1c1ccc(S(=O)(=O)Nc2nccs2)cc1,89.5%
17,O=C(NNc1nc2cc(F)ccc2n2c(CN3CCOCC3)ccc12)c1ccccc1,12.1%
18,CCOC(=O)NC(=S)n1oc(=O)c2ccccc21,82.2%
19,O=C(/C=C/C12c3ccccc3C(c3ccccc31)C1C(=O)NC(=O)C12)c1ccc(I)cc1 (stereo not given),46.2%
20,O=C(NCCNC(c1ccccc1)C(NCCNC(=O)c1ccccc1)c1ccccc1)c1ccccc1 (stereo not given),80.3%
